Experimental data as given in PubChem BioAssay (EPA / NIEHS).
The source made the active and inactive calls. Rule for the calls: active = hit-call score of the fitted dose curve at least 0.9, where 1 is the maximum; inactive = score below 0.9.

assay: CCTE_Harrill_HTTr_Viability_DMEM_6hr: (Pilot) CCTE's 6-hour Cell Viability Assessment for the High-Throughput Transcriptomics (HTTr) Platform, in MCF-7 cells cultured in DMEM + 10% fetal bovine serum, Harrill Lab (AID 2283973)
Procedure, shortened: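 MCF-7 cells in DMEM + 10% FBS, eight-point dilution series, 6 h exposure. Membrane integrity by propidium iodide exclusion with high-content imaging; bidirectional fit versus DMSO.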

Question: With `CCCN(CCOc1c(Cl)cc(Cl)cc1Cl)C(=O)n1ccnc1` as the compound, how does the outcome read?
Answer: inactive

Question: With `O=C(O)C(F)(F)C(F)(F)C(F)(F)C(F)(F)C(F)(F)C(F)(F)C(F)(F)F` as the compound, how does the outcome read?
Answer: inactive

Question: Which outcome does the source give for `O=S(=O)(O)C(F)(F)C(F)(F)C(F)(F)C(F)(F)C(F)(F)C(F)(F)C(F)(F)C(F)(F)F` here?
Answer: inactive

assay: CCTE_Harrill_HTTr_Viability_DMEM_12hr: (Pilot) CCTE's 12-hour Cell Viability Assessment for the High-Throughput Transcriptomics (HTTr) Platform, in MCF-7 cells cultured in DMEM + 10% fetal bovine serum, Harrill Lab (AID 2283974)
Procedure, shortened: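 MCF-7 cells in DMEM + 10% FBS exposed 12 h to an eight-point dilution series; membrane integrity scored by propidium iodide exclusion with high-content imaging, bidirectional fitting versus DMSO.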

Question: With `CCCN(CCOc1c(Cl)cc(Cl)cc1Cl)C(=O)n1ccnc1` as the compound, how does the outcome read?
Answer: inactive

Question: With `O=C(O)C(F)(F)C(F)(F)C(F)(F)C(F)(F)C(F)(F)C(F)(F)C(F)(F)F` as the compound, how does the outcome read?
Answer: inactive

Question: With `O=S(=O)(O)C(F)(F)C(F)(F)C(F)(F)C(F)(F)C(F)(F)C(F)(F)C(F)(F)C(F)(F)F` as the compound, how does the outcome read?
Answer: inactive

assay: CCTE_Harrill_HTTr_Viability_DMEM_24hr: (Pilot) CCTE's 24-hour Cell Viability Assessment for the High-Throughput Transcriptomics (HTTr) Platform, in MCF-7 cells cultured in DMEM + 10% fetal bovine serum, Harrill Lab (AID 2283975)
Procedure, shortened: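 MCF-7 cells in DMEM with 10% FBS exposed for 24 hours to an eight-point dilution series. Membrane integrity by propidium iodide exclusion with high content imaging; bidirectional fit against DMSO.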

Question: Which outcome does the source give for `CCCN(CCOc1c(Cl)cc(Cl)cc1Cl)C(=O)n1ccnc1` here?
Answer: inactive

Question: For `O=C(O)C(F)(F)C(F)(F)C(F)(F)C(F)(F)C(F)(F)C(F)(F)C(F)(F)F`, which outcome is on record?
Answer: inactive

Question: Which outcome does the source give for `O=S(=O)(O)C(F)(F)C(F)(F)C(F)(F)C(F)(F)C(F)(F)C(F)(F)C(F)(F)C(F)(F)F` here?
Answer: inactive
